Assay results as given in PubChem BioAssay AID1839 (Johns Hopkins Ion Channel Center, 2009).
About 220 (9.2%) of roughly 2,400 compounds were called active.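 Rule for the calls: active = signal change above the mean of dofetilide-free buffer controls plus 3 SD, so a positive margin; inactive = the rest.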 The full list was thinned out, with actives kept by preference.

test: nonspecific flux effects in parental CHO-K1, confirmation, counter-screen for hERG block protection project, cell-based, CHO-K1 parental line, FluxOR thallium flux (AID 1839); settings: CHO-K1 parental cells, FluxOR thallium flux fluorescence; at 10 µM;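 note: compounds applied alone with no dofetilide to cells lacking hERG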

| SMILES | signal change vs control minus 3*SD hit threshold (margin above threshold, higher = more increase) |
| --- | --- |
| CCC1(C)Cc2c(sc3nc(SC)[nH]c(=S)c23)CO1 (stereo not given) | 48.8% (active) |
| CC1CCc2c(sc(NS(=O)(=O)c3ccccc3)c2C(=O)OC(C)C)C1 (stereo not given) | 5.8% (active) |
| CCC(C)n1c(=S)[nH]c2ccccc2c1=O (stereo not given) | -5.7% (inactive) |
| COc1ccc(NC(=O)C(=O)NNC(=O)C(C)Oc2ccc(Cl)cc2Cl)cc1 (stereo not given) | -10.9% (inactive) |
| O=c1[nH]c(SCc2cccc(Cl)c2)nc2ccccc12 | -29.3% (inactive) |
| CC(=O)c1c(N)[nH]c(-c2ccccc2)nc1=S | -6.7% (inactive) |
| O=C(NC(=S)Nc1ccccc1Cl)c1ccco1 | -7.5% (inactive) |
| CCOC(=O)c1c(NS(=O)(=O)Cc2ccccc2)sc2c1CCCC2 | -0.7% (inactive) |
| COc1cccc(C(=O)NNC(=O)C(=O)Nc2ccc(OC)cc2OC)c1 | -6.2% (inactive) |
| CC12CCC(C/C1=N\N=C1\NC(=O)/C(=C\c3ccc(Cl)cc3)S1)C2(C)C (stereo not given) | -20.2% (inactive) |
| CCCn1c(=S)[nH]c2sc3c(c2c1=O)CCCC3 | 32.1% (active) |
| NNC(=O)CNc1ccccc1Cl | -26% (inactive) |
| COc1ccc(C(=O)CC(=O)C(=O)Nc2ccccc2C(F)(F)F)cc1 | -24.1% (inactive) |
| O=c1c(O)c(-c2cccs2)oc2ccccc12 | 39.2% (active) |
| O=C1NCCN1Cc1ccccc1F | -30.6% (inactive) |
| Nc1ccc2c(c1)C(=O)C(=O)c1ccccc1-2 | -22.4% (inactive) |
| O=c1cc(-c2ccccc2)cc(-c2ccccc2)n1O | -22.5% (inactive) |
| Cc1ccc(NC(=O)c2c([N+](=O)[O-])c(C(C)(C)C)nn2C)cc1 | -22.3% (inactive) |
| C/C(=N\NC(=O)c1cc2ccccc2cc1O)c1ccc(C)o1 | 3.3% (active) |
| COc1ccc(OC)c(NC(=O)COC(=O)c2ccc(-n3cnnn3)cc2)c1 | -34.5% (inactive) |
| Cn1nc(C(F)(F)F)c(-c2ccc(Br)cc2)c1NC(=O)c1cccnc1 | -37.7% (inactive) |
| CCOc1ccc(C(=O)N(CN2CCCC2=O)c2ccc(C)cc2)cc1 | 7.5% (active) |
| Cc1cc(-c2cccc(Br)c2)c(C#N)c(N)n1 | -34.5% (inactive) |
| COc1ccccc1C(=O)NNC(=S)NC(=O)c1sc2ccccc2c1Cl | -27.2% (inactive) |
| Cc1c(Cl)cccc1NC(=S)N=Nc1c(O)n(CN2CCOCC2)c2ccccc12 | -31.2% (inactive) |
| CC1=CN2C(=N)/C(=C/c3ccc(Sc4ccc(Cl)cc4)o3)C(=O)N=C2S1 | -23.1% (inactive) |
| Cc1ccc(Cc2c[nH]c(=S)s2)cc1 | -4.6% (inactive) |

| SMILES | signal change vs control minus 3*SD hit threshold (margin above threshold, higher = more increase) |
| --- | --- |
| Cc1ccc(CC23CN4CCN(CC(C4)C2O)C3)c(C)c1 (stereo not given) | -14.8% (inactive) |
| CSc1nc2c(c(=O)[nH]1)C(c1ccc(Cl)cc1)CC(=O)N2 (stereo not given) | -31.6% (inactive) |
| O=C(CCn1c(=S)[nH]c2cc3c(cc2c1=O)OCO3)NCc1ccc(Cl)cc1 | -22.3% (inactive) |
| CCCCCCCC/C=C\CCCCCCCC(=O)O | -20.7% (inactive) |
| CCOc1ccc(NC(=S)NC(=O)c2ccco2)cc1 | -15.7% (inactive) |
| C#CCN1C(=O)S/C(=C\c2ccc(-c3ccc(C(=O)O)cc3C)o2)C1=O | -26.1% (inactive) |
| O=c1c2ccccc2[nH]c(=S)n1CCC1=CCCCC1 | 3% (active) |
| CCNC(=O)C/C(C)=N/NC(=O)C(=O)Nc1ccc(CC)cc1 | -7.4% (inactive) |
| Cc1ccc(Cn2c(=S)[nH]c3ccccc3c2=O)cc1 | -14.9% (inactive) |
| Cc1ccc(O)c(Sc2cc(C)ccc2O)c1 | -41.7% (inactive) |
| CC(C)(C)NC(=O)C(=O)NNC(=O)c1ccc(C(C)(C)C)cc1 | 1.9% (active) |
| CC(C)(C)c1ccc(C(=O)NC(=S)N2CCCCCC2)cc1 | -12.4% (inactive) |
| O=C(O)CCCN1C(=O)C2C3c4ccccc4C(c4ccccc43)[C@@H]2C1=O (stereo not given in full) | -37.1% (inactive) |
| c1ccc(-c2ccc(-c3ccncn3)cc2)cc1 | -28.8% (inactive) |
| CC(NC(=O)c1ccc(Br)cc1)c1ccc2c(c1)CCCC2 (stereo not given) | 2.4% (active) |
| COc1ccccc1C(=O)Nc1ccc(C(=O)N2CCCC2)cc1 | -13% (inactive) |
| C=CCN(CC=C)C(=S)NC(=O)c1ccc([N+](=O)[O-])cc1 | -16.4% (inactive) |
| CSc1nc2sc3c(c2c(=S)[nH]1)CC(C)(C)OC3 | 31.8% (active) |
| CN(C)c1ccc(N=Nc2ccc(C(=O)O)cc2)cc1 | -27.2% (inactive) |
| COCCn1c(=S)[nH]c2sc3c(c2c1=O)CCCC3 | -5.6% (inactive) |
| O=C(Cn1nnc(-c2cccc(C(F)(F)F)c2)n1)N1CCCCCC1 | -29.6% (inactive) |
| CCc1ccc(NC(=O)C(=O)NNC(=O)COc2cccc(OC)c2)cc1 | -13.5% (inactive) |
| Cc1ccc(-n2c(=S)[nH]c3sc4c(c3c2=O)CCC4)cc1 | -20.7% (inactive) |
| Cc1ccc(NC(=S)NC(=O)c2ccc(-c3ccccc3)cc2)cc1 | -23.5% (inactive) |
| S=c1nc(-c2ccccc2)[nH]n1-c1ccccc1 | 16.8% (active) |
| O=C(NC(=S)N(CCO)Cc1ccccc1)c1cc(Br)ccc1Cl | -12.2% (inactive) |
| C/C(=N\NC(=O)c1ccoc1C)c1cccc2ccccc12 | -5.5% (inactive) |

| SMILES | signal change vs control minus 3*SD hit threshold (margin above threshold, higher = more increase) |
| --- | --- |
| C/C(Cl)=C\Cn1c(O)c(N=NC(N)=S)c2cc(Br)ccc21 | -15.7% (inactive) |
| CCCCCOc1ccc(C2C(C(C)=O)=C(C)Nc3ncnn32)cc1OC (stereo not given) | -35.5% (inactive) |
| Cn1c(=O)c2c(nc(Cl)n2CC(=O)N2CCCCC2)n(C)c1=O | -27.9% (inactive) |
| CCOC(=O)/C(C)=N/NC(=O)c1cccc([N+](=O)[O-])c1 | -14.2% (inactive) |
| O=C(NC(=S)N(CCc1ccccc1)CCc1ccccc1)c1ccco1 | -17.5% (inactive) |
| S=c1nc(C2CCCCC2)n(-c2ccccc2)[nH]1 | -0.7% (inactive) |
| Cc1nonc1CN(C)C(=O)c1ccc(OC2CCN(Cc3ccccn3)CC2)cc1 | -22.2% (inactive) |
| COc1ccc(C(=O)CC(=O)C(=O)Nc2ccc(C)cc2Cl)cc1 | -13.5% (inactive) |
| O=C(Nc1ncc(Br)s1)C(Cc1ccccc1)n1cccc1 (stereo not given) | 6.9% (active) |
| CC(NC(=O)NC1CCCCC1)c1ccc2c(c1)OCO2 (stereo not given) | -5.4% (inactive) |
| S=C(NCCc1ccccc1)N/N=C/c1c(Cl)cccc1Cl | -34.7% (inactive) |
| Cc1snnc1C(=O)NC(=S)Nc1ccccc1 | 5.3% (active) |
| O=[N+]([O-])c1ccc(CSc2nnc(SCc3ccc(Cl)cc3)s2)cc1 | -24.5% (inactive) |
| O=C(O)COc1ccccc1/C=C1\SC(=S)N(NC(=O)c2ccccc2O)C1=O | -20.5% (inactive) |
| O=c1[nH]c2ccc(S(=O)(=O)NCc3ccccc3)cc2[nH]1 | -30.8% (inactive) |
| ON/C=N/C(=S)Nc1ncc(C(F)(F)F)cc1Cl | 6.1% (active) |
| S=c1[nH]cnc2scc(-c3ccccc3)c12 | -3.2% (inactive) |
| O=C(NC(=S)Nc1ccccc1N1CCCCC1)c1cccs1 | -17.4% (inactive) |
| CCc1ccc(/C=C/C(=O)c2cc(Br)ccc(=O)c2O)cc1 | -23.5% (inactive) |
| CCc1ccc2nc(NC(=O)c3cc(C)on3)sc2c1 | -21.2% (inactive) |
| COc1ccc(OC)c(S(=O)(=O)NCc2cn3cccc(C)c3n2)c1 | -37.6% (inactive) |
| COc1ccc(-c2csc(NC(=S)NC(=O)c3ccco3)n2)cc1 | -14% (inactive) |
| COc1ccc(/C=N/NC(=O)c2ccncc2)cc1CN1CCCc2ccccc21 | -40.9% (inactive) |
| O=C(CCc1ccccc1Cl)Nc1ccc(S(=O)(=O)N2CCOCC2)cc1 | -31.3% (inactive) |
| COCCNC(=O)C(c1ccncc1)N(C(=O)Cn1nnc2ccccc21)c1ccc(OC)cc1 (stereo not given) | -24.4% (inactive) |
| O=C(CN1C(=O)S/C(=C\c2cccs2)C1=O)Nc1ccc(C(=O)O)c(O)c1 | -0.8% (inactive) |
| Cc1ccc2[nH]c(C(=O)O)c(-c3ccccc3)c2c1 | -18.6% (inactive) |

| SMILES | signal change vs control minus 3*SD hit threshold (margin above threshold, higher = more increase) |
| --- | --- |
| Cc1ccc(C(=O)NNc2cc(N3CCCC3)nc(N3CCCC3)n2)cc1 | -21.8% (inactive) |
| Cc1cccc(C(=O)NC(=S)N(C)C2CCCCC2)c1 | -9.9% (inactive) |
| CCOc1ccc(N(CC)C(=O)COc2cc(=O)n(C)c3ccccc23)cc1 | -18.3% (inactive) |
| Cc1cccc(/C=C2/S/C(=N/N=C3\CC4CCC3(C)C4(C)C)NC2=O)c1 (stereo not given) | -12.4% (inactive) |
| Cc1ccccc1OCC(=O)N=Nc1c(O)n(C)c2ccccc12 | -17.7% (inactive) |
| O=C(NC(=S)N1CCCCCC1)c1ccc(Cl)cc1Cl | -16.7% (inactive) |
| CCCOc1ccc(CN(CCC#N)C(=S)NC(=O)c2ccccc2)cc1 | -20.4% (inactive) |
| COc1ccc(N2C(=O)/C(=C/c3cccs3)NC2=S)cc1 | -29.8% (inactive) |
| Cc1nnc(C)n1/N=C/c1cc(Br)cc(Br)c1O | -18.1% (inactive) |
| COCCn1c(=S)[nH]c2sc3c(c2c1=O)CCC(C)C3 (stereo not given) | 18.3% (active) |
| Oc1c(Br)cc(Br)cc1C=Nc1ccc2c(c1)OCCO2 | -5.9% (inactive) |
| CN(C(=S)NC(=O)c1ccccc1)C1CCCCC1 | -23.6% (inactive) |
| Cc1ccc(Cn2nnc3c(=O)n(CC(=O)N4CCCc5ccccc54)cnc32)cc1 | -24.6% (inactive) |
| CCc1ccc(NC(=O)C(=O)NNC(=O)c2cccc(OC)c2)cc1 | 41.3% (active) |
| N#Cc1ccc(-c2nc3cc(Cl)ccc3c(=O)n2O)cc1 | -29.9% (inactive) |
| CCCN1C(=O)/C(=C/c2ccc(C)s2)NC1=S | 33.6% (active) |
| C/C(=C\C(=O)c1ccccc1)NNC(=O)c1ccc(Cl)cc1 | -4.7% (inactive) |
| Cc1ccccc1C(=O)Nc1nc(=S)ss1 | 9.5% (active) |
| C=CCn1c(=S)[nH]c2cc(-c3ccccc3)sc2c1=O | -25.2% (inactive) |
| Cc1ccc(/C=C/C(=O)c2ccccc(=O)c2O)cc1C | -20.1% (inactive) |
| Cc1ccc(/C=N/NC(=O)c2cc3ccccc3cc2O)o1 | 18.2% (active) |
| CCOC(=O)C1CCCCN1Cc1ccc(F)cc1 (stereo not given) | -18.3% (inactive) |
| S=c1[nH]c(-c2ccc(Cl)cc2)cs1 | 61.6% (active) |
| CCc1ccc(NC(=S)NC(=O)c2c(-c3ccccc3Cl)noc2C)cc1 | -32.8% (inactive) |
